Reference: PubChem BioAssay (EPA / NIEHS)
“And” between values parts separate entries of the source, which are not always exact repeats. Equal entries are not always repeated. Inconclusive results are not listed. The source made the active and inactive calls. How the source made its calls: active means hit-call score of the fitted dose curve at least 0.9, where 1 is the maximum; inconclusive means response in the unintended direction; inactive means score below 0.9.

Assay: CCTE_Shafer_MEA_dev_AB: CCTE's Alamar Blue Assay for Cytotoxicity in the Neural Network Formation Assay, Shafer Lab (AID 2284083);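 further: twelve days of exposure from plating with re-dosing on DIV 5 and 9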
Protocol: CCTE_Shafer_MEA_dev assay is conducted using Axion Biosystems 48 well microelectrode array (MEA) plates and Maestro recording system. Each well of the MEA plate contains a grid of 16 microelectrodes embedded in the culture surface. Electrically active cells, such as neurons, can be cultured over the electrodes, and electrical activity in these cells can be recorded extracellularly. The spontaneous firing of neurons is captured from each electrode on a microsecond timescale providing both temporally and spatially precise data. […] The CCTE_Shafer_MEA_dev assay uses primary cultures of rat cortical neurons. Recordings are made on days post-plating 5, 7, 9 and 12. As these cultures mature over time, neural networks develop functional activity and form cohesive networks in which electrical activity can be highly coordinated. CCTE_Shafer_MEA_dev_AB is 1 of 19 assay components of the CCTE_Shafer_MEA_dev assay. It measures the resazurin reduction using fluorescence.Data from the assay component CCTE_Shafer_MEA_dev_AB was analyzed into 1 assay endpoint. This assay endpoint, CCTE_Shafer_MEA_dev_AB, was analyzed in the positive analysis fitting direction relative to DMSO as the negative control and baseline of activity. Using a type of viability reporter, loss-of-signal activity can be used to understand cell viability.
On the day prior to culture, each well was coated thoroughly with 150 uL of 0.05% polyethyleneimine (PEI, Sigma Cat P3143) in 50 mM HEPES (Sigma Cat H7523) at a pH of 8. The plate was incubated at 37C for one hour. PEI was rinsed out with 500 uL of sterile water three times. Plates were stored at 4C until the day of culture. This culture was plated at a seeding density of 1.5 x 10^5 cells/well on a 48-well MEA plate, prepared as described above. Cells were administered via a 25 uL media/laminin ([…]; Sigma Cat L2020-1MG) drop directly onto the microelectrode array, as adding the cells with the laminin results in better attachment than pre-coating with laminin. After 2 hours, an additional 475 uL of cortical media was added and the cells returned to the incubator. Exposure starts at day 0 of plating and is continued over twelve days of network development until the experiment is terminated. Cells are fed with fresh medium on DIV 5 and 9, following the recordings on those days. The entire volume of media in the well is exchanged and any vehicle or compound treatment is renewed. Complete details are found in OP-NHEERL/ISTD/SBB/TJS/2015-03-r0 (available on request, email shafer.tim@epa.gov). Measurement of the electrical activity is non-invasive, and recordings can be made from the same plate over multiple different days of the culture. In cortical neurons, this allows for the measurement of extracellular action potentials over the period during which networks form in the MEA plate.

SMILES	outcome	AC50
CCCCC(CC)CN1C(=O)C2C3C=CC(C3)C2C1=O (stereo unspecified)	inactive	–
Oc1ccc(C(c2ccc(O)cc2)C(Cl)(Cl)Cl)cc1	inactive	–
CCCCOCCOCCOCc1cc2c(cc1CCC)OCO2	inactive	–
Cc1nn(C)c(Oc2ccccc2)c1C=NOCc1ccc(C(=O)OC(C)(C)C)cc1	–	9.23 nM (active)
CCCN(CCC)C(=O)SCC	inactive	–
OB(O)O	inactive	–
S=C([S-])NCCNC(=S)[S-].[Mn+2]	inactive	–
CSC(=O)c1cccc2nnsc12	inactive	–
C#CCOC(=O)[C@@H](C)Oc1ccc(Oc2ncc(Cl)cc2F)cc1	–	10.1 nM (active)
CC1(C)C(C=C(Cl)Cl)C1C(=O)OCc1cccc(Oc2ccccc2)c1 (stereo unspecified)	–	26.4 µM (active) and 14.7 µM (active)
S=C(S)NCCNC(=S)S.[Mn+2].[S-]C([S-])=NCCN=C([S-])[S-].[Zn+2]	inactive	–
